# In PubChem BioAssay AID463173 (ICCB-Longwood Screening Facility, Harvard Medical School, 2010):
# The campaign covered roughly 52,000 compounds. About 4,300 (8.3%) were called active. The sample holds actives, similar compounds and a random draw of the others, so the mix is not that of the screen. Cut-off read from the data, not from the text of the source: active = survival mostly below about 52% (no sharp cut-off); inactive = mostly above about 56%.
# System: DeltatarO mutant
# Experiment: growth inhibition of S. aureus wild type versus tarO mutant, primary screen, teichoic acid synthesis inhibitors, RN4220, OD600 (AID 463173)
# Conditions: OD600, 18 h, hits give low values, screened at 18.75 µg/mL (by protocol)
row,Structure (SMILES),survival
1,COc1ccccc1CCNC(=O)c1cccn1-c1nnc(N2CCCC2)s1,93% (inactive)
2,CN(C)CCNC(=O)c1ccc(-n2c(-c3ccccc3)cc3c2CCCCC3)cc1,53% (inactive)
3,CC(C)c1ccc(NC(=O)c2ccc(F)c(S(=O)(=O)N3CCCC3)c2)cc1,74% (inactive)
4,Cc1cc(-n2c(SCC(=O)NCc3ccccc3)nc3ccsc3c2=O)ccc1Cl,87% (inactive)
5,COc1ccc(N2CCN(C(=O)CSc3c4c(nc5ccc(Cl)cc35)CCCC4)CC2)cc1,35% (active)
6,Cc1ccc(C(=O)c2cn(Cc3cccc(Cl)c3)c3nc(C)ccc3c2=O)cc1,60% (active)
7,O=C(Nc1ccc(F)c(F)c1)c1nc2ncccn2n1,82% (inactive)
8,Cc1ccc(OCC(=O)Nc2ccc3nc(SCc4ccccc4)sc3c2)cc1,81% (inactive)
9,COCCCNC(=O)C1CCN(C(=O)c2cc3sccc3n2Cc2ccc(Cl)cc2)CC1,59% (inactive)
10,CCc1cc(=O)oc2c(C)c3c(cc12)CN(CCc1ccccc1)CO3,71% (inactive)
11,CSc1cccc(NS(=O)(=O)c2ccc3[nH]cc(C(=O)N4CCCC4)c(=O)c3c2)c1,91% (inactive)
12,O=C(Cn1ncc2c3ccccc3n(Cc3cccc(Cl)c3)c2c1=O)NCCC1=CCCCC1,90% (inactive)
13,Cc1ccc(NC(=O)Cn2c(=O)n(Cc3nc(-c4ccccc4)no3)c(=O)c3cc4c(cc32)OCO4)c(C)c1,62% (inactive)
14,O=C(NCc1ccco1)c1ccc2c(c1)N(Cc1cccc(Cl)c1)C(=O)c1ccccc1S2=O (centres undefined),63% (inactive)
15,CCc1ccccc1N(CC(=O)N1CCc2ccccc2C1)S(C)(=O)=O,96% (inactive)
16,O=C(CN(C(=O)Cn1nnc(-c2ccc(F)cc2)n1)c1ccccc1C(F)(F)F)NCc1ccco1,98% (inactive)
17,Cc1ccc(C)c(N2CCN(CCCNC(=O)Nc3ccc(Cl)cc3)CC2)c1,-5% (active)
18,Cc1ccc(S(=O)(=O)Nc2cc3c(cc2N2CCOCC2)n(C)c(=O)n3C)cc1,90% (inactive)
19,O=C(Nc1nnc(S(=O)(=O)N2CCCC2)s1)c1ccccc1F,28% (active)
20,O=c1c2oc3ccccc3c2n(Cc2ccc(Cl)cc2)c(=O)n1Cc1ccc2c(c1)OCO2,66% (inactive)
21,Cc1nn(C(=O)c2ccccc2)c(C)c1S(=O)(=O)N1CCCCCC1,89% (inactive)
22,Cc1oc2c(c1C(=O)NCCO)CCCC2,85% (inactive)
23,Cc1ccc(-n2ncc3c(NC4CCCCCC4)ncnc32)cc1Cl,66% (inactive)

row,Structure (SMILES),survival
1,Cc1nc2c(-c3ccccc3)c(C)[nH]n2c(=O)c1Cc1ccc(C(C)C)cc1,11% (active)
2,COc1ccc(-c2csc3nc(-c4ccccc4)oc(=O)c23)cc1OC,115% (inactive)
3,O=C(NCCc1ccccc1)c1ccc2c(c1)N(Cc1ccc(F)cc1)C(=O)c1ccccc1S2,99% (inactive)
4,CCS(=O)(=O)Nc1cc(-c2cn3ccc(C)cc3n2)ccc1C,60% (inactive)
5,O=C(NCCc1nc2ccccc2n1Cc1ccc(F)cc1)c1ccco1,47% (inactive)
6,Cc1ccc(C(=O)c2oc3ccccc3c2NC(=O)COc2ccccc2Cl)cc1,123% (inactive)
7,CCCCN(CCCC)C1=C(C(=O)c2ccccc2)N(C)S(=O)(=O)c2ccccc21,72% (inactive)
8,Cc1nc2nc(SCC(=O)NC(C)c3ccccc3)nn2c(C)c1Cc1c(F)cccc1Cl (centres undefined),68% (inactive)
9,COc1c(Cl)cc(Cl)cc1CNCCSc1nnnn1C,74% (inactive)
10,Cc1cc(Nc2ccc(F)cc2)n2c(nc3ccccc32)c1C#N,89% (inactive)
11,COC(=O)c1ccccc1NC(=O)CSc1nc(-c2ccccc2)cc(C(F)(F)F)n1,25% (active)
12,CCOc1ccccc1NC(=O)c1c(NC(=O)C(C)Oc2ccc(Cl)cc2)sc2c1CCCCC2 (centres undefined),83% (inactive)
13,CCCCOC(=O)/C(C#N)=C/c1ccc(-c2cccc(C(F)(F)F)c2)o1,46% (active)
14,O=C(CSc1c2c(nc3ccc(Cl)cc13)CCCC2)N1CCN(c2cccc(Cl)c2)CC1,51% (active)
15,O=C(NCCc1ccc(Cl)cc1)c1ccc2c(c1)N(Cc1cccc(Cl)c1)C(=O)c1ccccc1S2(=O)=O,117% (inactive)
16,C=CCc1c(C)[nH]c2c(OC)cccc2c1=S,82% (inactive)
17,CCOc1ccc(/C=C(\C#N)C(=O)NCc2ccco2)cc1OC,113% (inactive)
18,CCOC(=O)c1cc2c(=O)n3ccccc3nc2n(Cc2ccco2)c1=NC(=O)c1c(F)cccc1Cl,42% (inactive)
19,O=C1C2=C(Nc3ccccc3SC2c2ccccc2C(F)(F)F)c2ccccc21 (centres undefined),24% (active)
20,CCC(CC)C(=O)Nc1cccc(-c2nc3ccccc3s2)c1,53% (inactive)
21,COc1ccccc1CCNC(=O)C(=O)NCC(c1cccs1)S(=O)(=O)c1ccccc1 (centres undefined),82% (inactive)
22,COc1ccc(NC(=O)CC2C(=O)N(c3ccc(C)cc3)C(=O)N2CCc2ccccc2)cc1 (centres undefined),62% (inactive)
23,C#CCOc1c(Br)cc(C2C(C(=O)OC)=C(C)NC3=C2C(=O)c2ccccc23)cc1OCC (centres undefined),62% (inactive)

row,Structure (SMILES),survival
1,Cc1ccc(NC(=O)c2cc(-c3cccs3)on2)cc1C,45% (active)
2,CCOc1ccc(N(C(=O)Cn2nnc3ccccc32)C(C(=O)NCc2ccccc2)c2ccc(OC)cc2)cc1 (centres undefined),52% (inactive)
3,CCOc1cccc2sc(N(Cc3cccnc3)C(C)=O)nc12,89% (inactive)
4,O=C(CCC1N=C2c3ccccc3N=C(SCc3ccc(Cl)cc3)N2C1=O)NCc1cccs1 (centres undefined),47% (active)
5,COc1ccc(-c2noc(CCC(=O)Nc3ccc(C(F)(F)F)cc3)n2)cc1,86% (inactive)
6,CN(C)c1ccc(/C=C/C=c2\sc3nc4ccccc4n3c2=O)cc1,102% (inactive)
7,COC(=O)C(Cc1c[nH]c2ccccc12)NC(=O)COc1ccc(Cl)cc1Cl (centres undefined),46% (inactive)
8,CCOC(=O)c1c(SCC(=O)Nc2nc3ccc(C)cc3s2)nc(=O)[nH]c1C,70% (inactive)
9,CCCc1nn2c(=O)cc(COC(=O)c3ccccc3NC(=O)c3ccc(OCC)cc3)nc2s1,49% (inactive)
10,CCOc1ccc(NC(=O)c2cc3sc(Cl)cc3n2CC)cc1,84% (inactive)
11,COc1ccc2nc(NC(=O)c3nc(SCc4cccc(C)c4)ncc3Cl)sc2c1,37% (active)
12,CCCCN(c1ccccc1)c1ncnc2c1cnn2-c1ccc(Cl)cc1,87% (inactive)
13,Cn1c(=O)c(=O)n(C)c2cc(S(=O)(=O)CCC(=O)Nc3cccc(C(F)(F)F)c3)ccc21,80% (inactive)
14,Cc1ccccc1NC(=O)Cn1c(=O)n(CCCCCC(=O)NCc2ccc3c(c2)OCO3)c(=O)c2sccc21,84% (inactive)
15,CCOC(=O)c1csc2c1CCC/C2=N/OC(C)=O,86% (inactive)
16,Cc1cc(C)c(NC(=O)CSc2nc3ccccc3nc2N2CCCCC2)c(C)c1,39% (active)
17,COc1ccc(CCNC(=O)Cn2c(=O)nc(-c3ccccc3)c3cc(Cl)ccc32)cc1OC,94% (inactive)
18,CC1CCCN(S(=O)(=O)c2ccc(NC(=O)c3nc(SC(C)C)ncc3Cl)cc2)C1 (centres undefined),44% (active)
19,O=C(CSc1nc2c([nH]c3ccccc32)c(=O)n1-c1ccccc1)Nc1ccccc1F,96% (inactive)
20,NNC(=O)CNC(=O)c1cccs1,79% (inactive)
21,CC(=O)N1CCc2cc(Br)cc(S(=O)(=O)CCC(=O)N3CCN(c4ccc(F)cc4)CC3)c21,67% (inactive)
22,Cc1onc(-c2ccccc2Cl)c1C(=O)NC(C(=O)O)C(C)C (centres undefined),86% (inactive)
23,CC(=O)Nc1ccc(S(=O)(=O)NC2(C(F)(F)F)C(=O)Nc3c2c(=O)[nH]c(=O)n3-c2cccc(Cl)c2)cc1 (centres undefined),84% (inactive)

row,Structure (SMILES),survival
1,CC(C)CN(c1ccccc1)S(=O)(=O)c1nnc(NC(=O)c2ccco2)s1,31% (active)
2,COc1ccc(/C=C/c2nc(C#N)c(NCCc3ccc(OC)c(OC)c3)o2)cc1OC,95% (inactive)
3,CCOC(=O)c1ccc(Nc2c(-c3ccc(O)c(OC)c3)nc3nc[nH]n23)cc1,93% (inactive)
4,Cc1cc(F)ccc1S(=O)(=O)NCC(c1ccco1)S(=O)(=O)c1cccs1 (centres undefined),118% (inactive)
5,O=C(Nc1cccnc1N1CCOCC1)c1cc2ccccc2oc1=O,79% (inactive)
6,COc1ccc(N(C(=O)Cn2nnc3ccccc32)C(C(=O)NCc2ccccc2)c2ccc(F)cc2)cc1 (centres undefined),42% (active)
7,CC(=O)c1cccc(NC(=O)c2nc(-c3ccc(C)cc3)n3c2CCCCC3)c1,34% (active)
8,CCN(CC)c1cc(C)c2cc(NC(=O)/C=C/c3ccccc3Cl)ccc2n1,53% (inactive)
9,O=C(CSc1oc(-c2ccc(F)cc2)nc1S(=O)(=O)c1ccc(Cl)cc1)c1ccccc1,45% (active)
10,Cn1cc(-c2cc3n(n2)CCC(=O)N3CCCC(=O)Nc2ccc(F)cc2F)c2ccccc21,128% (inactive)
11,COC(=O)c1ccccc1NC(=O)Cn1c(=O)n(-c2cccc(OC)c2)c(=O)c2c(C)c(C(=O)N(C)C)sc21,117% (inactive)
12,O=C(Nc1cccc(F)c1)C1CCN(S(=O)(=O)c2ccc3[nH]c4c(c3c2)CCCCC4)CC1,89% (inactive)
13,Cc1ccc(S(=O)(=O)N2CCCc3cc(NS(=O)(=O)c4ccc(F)cc4)ccc32)cc1,74% (inactive)
14,COc1ccc(NC(=O)c2ccco2)cc1NC(=O)C(C)C,84% (inactive)
15,Cn1cc(C(=O)N2CCN(c3cccc(C(F)(F)F)c3)CC2)c2c3ccccc3n(C)c2c1=O,20% (active)
16,COc1ccccc1C(=O)c1cn(CC(=O)Nc2ccccc2F)c2nc(C)ccc2c1=O,71% (inactive)
17,CCc1[nH]nc2c1C1(C(=O)N(CC)c3ccccc31)C(C#N)=C(N)O2 (centres undefined),78% (inactive)
18,CCOC(=O)Cc1ccc(NC(=O)N2CC(C)Oc3ccc(Cl)cc32)cc1 (centres undefined),55% (inactive)
19,Cc1ccc(CN(C(=O)c2ccc(OCC(C)C)cc2)c2ccccn2)o1,104% (inactive)
20,Cn1nc(C(=O)N2CCN(c3ccc(Cl)cc3)CC2)c2c1-c1ccccc1S(=O)(=O)C2,51% (inactive)
